{
  "source": "PubChem BioAssay (NCI)",
  "note": "About 83,000 compounds went through this panel and 20% of them were active in at least one assay; those are over-represented in the sample as a whole.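 A percent growth of 40 corresponds to 60% growth inhibition; 0 means no net growth; -100 means all cells died. Active threshold: below 10.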 Values without a mark were called inactive. Activity calls are given as the source filed them.",
  "data": [
    {"system": "HL-60(TB) leukemia", "test": "NCI-60 one-dose screen, 48 h (100 = growth as untreated, 0 = no growth, -100 = all killed)", "details": "10 µM unless noted", "values": [
      {"smiles": "COc1ccc2[nH]c(C(=O)N3CCN(C(=O)OCc4ccc5c(Cl)cc(Cl)c(O)c5n4)CC3)cc2c1", "growth": "-45% (active)"},
      {"smiles": "O=C(COc1cccc(/C=C2\\Oc3ccccc3C2=O)c1)c1ccc([N+](=O)[O-])cc1", "growth": "83.7%"},
      {"smiles": "COc1ccc(C(=O)Cn2c(C(=O)c3ccccc3)nc3ccccc32)cc1", "growth": "-27.5% (active)"},
      {"smiles": "Cc1ccc([C@H]2c3[nH]c4ccccc4c3C[C@H]3C(=O)N(CCCCCCC(=O)NO)CC(=O)N23)cc1", "growth": "18.6%"},
      {"smiles": "Cn1cc(-c2csc(-c3cn(C)c4ncccc34)n2)c2cccnc21", "growth": "95.2%"},
      {"smiles": "CCCCCCCCCC[N+](C)(C)C", "growth": "-6.93% (active)"},
      {"smiles": "CC(=O)N[C@H](C(=O)N[C@@H](CCCNC(=N)N)C(=O)N[C@@H](CCCCN)C(=O)N[C@@H](CCCNC(=N)N)C(=O)N[C@]1(C)CCCCCC/C=C\\CCC[C@@](C)(C(=O)N[C@@H](CCCNC(=N)N)C(=O)N[C@@H](CCC(=O)O)C(=O)N[C@@H](CC(C)C)C(=O)N[C@H](C(=O)N[C@@H](CCC(=O)O)C(N)=O)C(C)C)NC(=O)[C@H](CCC(N)=O)NC(=O)[C@H](CC(C)C)NC(=O)[C@H](CC(C)C)NC(=O)[C@H](CCCNC(=N)N)NC(=O)[C@H](CCCNC(=N)N)NC(=O)[C@H](CC(C)C)NC1=O)C(C)C", "growth": "15.9%"},
      {"smiles": "C=C1C(=O)O[C@H]2[C@H]1CC/C(CNC(=O)/C=C/c1ccccc1)=C\\CC[C@@]1(C)O[C@@H]21", "growth": "-31.3% (active)"},
      {"smiles": "Cc1ccc(-c2nc([P+](c3ccccc3)(c3ccccc3)c3ccccc3)c(Nc3ccccc3)o2)cc1", "growth": "-48.4% (active)"},
      {"smiles": "O=[N+]([O-])c1ccc(-c2ncc(-c3ccc(Br)cc3)o2)cc1", "growth": "76.6%"},
      {"smiles": "CN(C)c1ccc2nc3ccc(=[N+](C)C)cc-3oc2c1", "growth": "-21% (active)"},
      {"smiles": "C=C(C)[C@@H]1CC[C@]2(C)[C@H](CC(=O)N[C@H]3[C@@H]4C[C@](C)(C(=O)OC)CC[C@]4(C)CC[C@]32C)[C@@]1(C)CCC#N", "growth": "83.1%"},
      {"smiles": "O=C(NCCNc1nccc(-c2c(-c3cccc(O)c3)nc3sccn23)n1)c1ccc(N2CCOCC2)c(C(F)(F)F)c1", "growth": "113%"},
      {"smiles": "CCCCCCCCN(CCCCCCCC)C(=O)CCl", "growth": "105%"},
      {"smiles": "O=C(NC[C@H](O)CO)c1ccncc1Nc1ccc(I)cc1F", "growth": "24.2%"},
      {"smiles": "CCN1C(=O)N(CC)C2C1NN=c1s/c(=C\\c3ccc(F)cc3)c(=O)n12", "note": "(stereo not given)", "growth": "-47% (active)"},
      {"smiles": "Cc1cccc2c(=O)c3c(sc12)c(NCc1ccccc1)nc1ccccc13", "growth": "95.5%"},
      {"smiles": "CCOC(=O)c1c(C(=O)OCC)c2cc(-c3ccn4c(C(=O)c5ccccc5)c(C(=O)OCC)c(C(=O)OCC)c4c3)ccn2c1C(=O)c1ccccc1", "growth": "86.3%"},
      {"smiles": "CCOC(=O)c1c2c(c(C)n1Cc1ccc(OC)cc1)-c1oncc1CC2", "growth": "91.9%"},
      {"smiles": "CCCCN1CCN(c2ccc3nc(-c4ccc5nc(-c6ccc(OCC)c(OCC)c6)[nH]c5c4)[nH]c3c2)CC1", "growth": "3.99% (active)"},
      {"smiles": "O=C(Nc1ccc(Cl)cc1)Nc1nc2ccc(OC(F)(F)F)cc2o1", "growth": "83.3%"},
      {"smiles": "CC/C(=C(/c1ccc(Cl)cc1)c1ccc(OCCN2CCCC2)cc1)c1ccccc1", "growth": "17.4%"},
      {"smiles": "Cc1cc(N/N=C/c2nc(-c3ccccc3)oc2C)c2cc(Br)ccc2n1", "growth": "80%"},
      {"smiles": "O=C1CC(c2ccccc2)Cc2nc3ccc(Cl)cc3cc21", "note": "(stereo not given)", "growth": "-20.7% (active)"},
      {"smiles": "Cn1nc(-c2ccccc2)c2c(-c3ccccc3)onc2c1=O", "growth": "1.23% (active)"},
      {"smiles": "CC(=O)CCC(=O)OCc1cc(=O)c(O)co1", "growth": "95%"},
      {"smiles": "O=C1CC(C(F)(F)F)=NN1C(=O)c1nn(-c2ccc(Cl)cc2)cc1O", "growth": "105%"},
      {"smiles": "COC(=O)C1=C(C(=O)ON)[C@@H]2C=C[C@@]1([C@@H](Cc1ccccc1)Nc1ccccc1)O2", "growth": "-3.29% (active)"},
      {"smiles": "Cc1cc2cc3c(=O)[nH]c(=O)cc-3n(CC(O)C(O)C(O)CO)c2cc1C", "note": "(stereo not given)", "growth": "102%"},
      {"smiles": "CCOC(=O)CCC(=O)P(=O)(O)O", "growth": "9.71% (active)"},
      {"smiles": "CC(=O)N1N=C(c2ccc(-n3ccc(C(F)(F)F)n3)c(F)c2)CC1c1ccc[nH]1", "note": "(stereo not given)", "growth": "98.8%"},
      {"smiles": "C=C(CBr)[C@@H]1CC[C@]2(C(=O)O)CC[C@]3(C)[C@H](CC[C@@H]4[C@@]5(C)CCC(=O)C(C)(C)[C@@H]5CC[C@]43C)[C@@H]12", "growth": "71.7%"},
      {"smiles": "[2H]C([2H])([2H])Oc1c(F)cccc1/C=C/C(=O)/C=C(O)/C=C/c1cccc(F)c1OC([2H])([2H])[2H]", "growth": "88.5%"},
      {"smiles": "O=c1[nH]n(-c2ccccc2)c(=O)cc1Cl", "growth": "103%"},
      {"smiles": "CC(C)(C#N)N1CCN(c2ccccc2Cl)CC1", "growth": "103%"},
      {"smiles": "N=C(N)c1ccc(-c2ccc(-c3cc(Cl)cc(Cl)c3)o2)nc1", "growth": "-74.7% (active)"},
      {"smiles": "CCCCN(CCCC)CCCN=c1nc2c(c(N)n1-c1ccccc1)c(=S)n(-c1ccccc1)c(=S)n2-c1ccccc1", "growth": "-74.8% (active)"},
      {"smiles": "O=C1c2c(c3c4cccnc4[nH]c3c3ccc4ccccc4c23)C(=O)N1O", "growth": "5.07% (active)"},
      {"smiles": "C[C@H]1OC(=O)/C=C/[C@@H](O)[C@@H](O)CCCCCCCC[C@@H]1O", "growth": "99.6%"},
      {"smiles": "O=C(CCl)NC1c2ccccc2Oc2ccccc21", "growth": "78.4%"}
    ]}
  ]
}
